Bioassay records deposited in PubChem by National Center for Advancing Translational Sciences (NCATS).
Only some compounds are listed: those with a hit (about 0.41% of all), similar ones and a draw of the others.
aGlu spleen mod: lysosomal alpha-glucosidase (human) modulation | human spleen homogenate, 4-MU-alpha-glucoside fluorescence | Potency, µM (top dose mostly 79.9 µM), for the others: at the highest dose activity change, negative = inhibition, most hits filed as inhibitors | hit rate 0.006% among 240,000;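 note: 0% = enzyme with vehicle and -100% = no enzyme basal signal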
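Human spleen homogenate (1 ug) with 4-methylumbelliferyl-alpha-D-glucopyranoside (1 mM final) in 50 mM citrate/phosphate pH 5.0, 0.01% Tween-20; 40 min at 37 C. Stopped at pH 10; 4-MU fluorescence Ex 365/Em 440 nm; AC50 by Hill fit.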
GAA glycogen mod: inhibitors or activators of human alpha-glucosidase glycogen cleavage; hit rate 0.38% among 300,000; P10253; recombinant GAA, glycogen substrate, Amplex Red glucose oxidase fluorescence; Potency, µM (top dose mostly 76.4 µM), inactives show top-dose activity change, negative = inhibition, usual class: inhibitors;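 note: 0% = full enzyme reaction and -100% = no-enzyme basal signal; the screen sought inhibitors and activators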
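qHTS, 1536-well; enzyme 4 nM final; cpd up to 77 uM; substrate bovine liver glycogen 30 ug; 50 mM citrate/phosphate pH 5.0, 0.01% Tween-20; 37 C, 40 min; Amplex Red detection 45 min RT; Hill fit → AC50.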
LMNA splice mod: LMNA splicing modulation; HeLa LMNA splicing GFP/RFP minigene ratio, 48 h; Potency, µM (titrated, usually from 46.1 µM), inactives show at the top dose ratio change, negative = inhibition, most hits filed as inhibitors; hit rate 0.01% among 200,000; AID 1487; active = well fitted inhibition curve with a large enough effect in the signal ratio, with a control signal flat, not every such curve was filed as active; inconclusive = small, poorly fitted or top-dose-only effect, or effect the other way, or a change in a side signal; the % refers to the signal ratio
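S3 HeLa stable clones carrying a lamin A-EGFP splicing minigene plus DsRed2 were seeded at 600 cells/well in Opti-MEM with 2% FBS, pin-dosed and incubated 48 h at 37°C. Acumen cytometry (488 nm) gave the GFP/RFP total-intensity ratio.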
GAA inhib: inhibitors of human lysosomal alpha-glucosidase | purified human GAA, 4-MU-alpha-glucoside fluorescence | hit rate 0.005% among 200,000 | P10253 | AID 1466 | Potency, µM (series often up to 76.9 µM), for inactives: at the highest dose activity change, negative = inhibition, usual class: inhibitors;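 note: plate controls were uninhibited enzyme wells for no effect and no-enzyme background for full effect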
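AC50 values come from Hill fits of compound titrations (up to 77 uM) against 4 nM human enzyme. Substrate 4-methylumbelliferyl-alpha-D-pyranoside at 400 uM, pH 5.0 citrate buffer, 20 min room temperature; fluorescence Ex 365/Em 440 after alkaline stop.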
N370S GC: N370S glucocerebrosidase modulation, Gaucher chaperone candidate. N370S GC spleen homogenate, 4MU-glucoside fluorescence. Potency, µM (titrated, usually from 59.4 µM), without a hit: top-dose activity change, negative = inhibition, actives largely listed as inhibitors. hit rate 0.092% among 330,000. AID 2101;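 note: 0% = full enzyme activity and -100% = no enzyme basal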
Active calls of the source: *; ? = inconclusive; . = no result given; [ ] = remark or other dose. Unless noted, calls come from the whole dose curve; as a rule, active = well fitted curve in the direction sought with a large enough effect; inconclusive = small, poorly fitted or top-dose-only effect, or another doubt; inactive = no such curve, though single readings can be large; an effect the other way counts as inactive or inconclusive. Unless noted, % is set by controls: 0 for no effect and ±100 for the full control effect; potency is the fitted concentration of half-maximal effect.

SMILES	aGlu spleen mod	GAA glycogen mod	LMNA splice mod	GAA inhib	N370S GC
C=CCNC(=S)NNc1nc(Nc2ccccc2)nc(N2CCCCC2)n1	-9%	16µM*	6%[46 µM]	8%	10%
COCCn1c(C)cc(O)c(C(c2ccccc2OC)N2CCN(c3ccccc3)CC2)c1=O (centres undefined)	.	.	-4%[46 µM]	.	.
CN(C)c1cc(Cl)c2nonc2c1N	2%	13µM*	.	.	-9%
Cc1ccn2c(C(=O)NN=C3CCCCCCC3)c(C)nc2c1	3%	40µM*	-3%[46 µM]	11%	-11%
Cc1ccc(-n2nc(C)c3c2OC(N)=C(C#N)C3c2ccoc2)cc1 (centres undefined)	-3%	22µM*	-5%	-4%	-24%
COc1ccc(C(=O)NNc2ccccc2)cc1OC	2%	22µM*	7%	0%	7%
O=C(O)c1ccc(-c2ccc3cc(C45CC6CC(CC(C6)C4)C5)c(O)cc3c2)cc1	2%	.	.	.	-8%
CCc1ccccc1N1CC(c2nc3ccccc3n2CCC2CCCCC2)CC1=O (centres undefined)	.	2%[76.3 µM]	.	.	.
CC[C@H](C)[C@H](NC(=O)[C@H](Cc1ccc(O)cc1)NC(=O)[C@H](CCCNC(=N)N)NC(=O)[C@H](CCCNC(=N)N)NC(=O)[C@H](CC(C)C)NC(=O)[C@H](CCC(N)=O)NC(=O)[C@@H](NC(=O)[C@H](CCC(=O)O)NC(=O)[C@H](Cc1ccc(O)cc1)NC(=O)[C@H](CCC(N)=O)NC(=O)[C@H](C)NC(=O)[C@H](CCCNC(=N)N)NC(=O)[C@H](CCC(N)=O)NC(=O)[C@H](CCC(=O)O)NC(=O)[C@H](Cc1cnc[nH]1)NC(=O)[C@@H](NC(=O)[C@H](C)NC(=O)[C@H](Cc1ccc(O)cc1)NC(=O)[C@H](CC(=O)O)NC(=O)CNC(=O)[C@@H]1CCCN1C(=O)[C@H](Cc1ccc(O)cc1)NC(=O)[C@H](CCSC)NC(=O)[C@@H]1CCCN1C(=O)[C@H](CCC(=O)O)NC(=O)[C@H](CC(C)C)NC(=O)[C@@H]1CCCN1C(=O)[C@H](C)N)[C@@H](C)O)[C@@H](C)O)C(=O)N[C@@H](CC(N)=O)C(=O)N[C@H](C(=O)N[C@@H](CC(C)C)C(=O)N[C@H](C(=O)N[C@@H](CCCNC(=N)N)C(=O)N1CCC[C@H]1C(=O)N[C@@H](CCCNC(=N)N)C(=O)N[C@@H](Cc1ccc(O)cc1)C(N)=O)[C@@H](C)O)[C@@H](C)O	-4%	.	.	.	-6%
CC(C)C[C@H](NC(=O)CNC(=O)[C@@H]1CCCN1C(=O)[C@H](CCCNC(=N)N)NC(=O)[C@H](CC(=O)O)NC(=O)[C@@H](NC(=O)[C@H](CC(N)=O)NC(=O)[C@@H](NC(=O)[C@H](CC(=O)O)NC(=O)CNC(=O)[C@@H](NC(=O)[C@@H](NC(=O)[C@H](C)NC(=O)[C@@H](N)CCC(N)=O)[C@@H](C)O)C(C)C)C(C)C)[C@@H](C)O)C(=O)N[C@@H](CC(C)C)C(=O)N[C@@H](CC(=O)O)C(=O)N[C@@H](CC(C)C)C(=O)N[C@@H](CCCCN)C(=O)O	0%	.	.	.	-4%
O=C1NC(=O)/C(=C/c2cccc3ccccc23)S1	.	2%[76.3 µM]	.	.	-2%
C=CCc1c(C)nc(-c2ccccc2)nc1N/N=C/c1ccccc1	-5%	-21%	-8%	-5%	16µM*
COc1cc(CN(C(=O)c2oc3ccccc3c2C)C2CCS(=O)(=O)C2)cc(OC)c1OC (centres undefined)	.	11%[76.3 µM]	.	.	.
Cc1cccc2sc(NNC(=O)C3=COCCO3)nc12	0%	?	.	4%	4%
COc1cccc(CNc2ccc(Br)cn2)c1O	-3%	?	-2%	-13%	1%
COc1cccc(CNc2ccc(S(=O)(=O)Nc3nccs3)cc2)c1O	3%	5.6µM*	?	-6%	-25%
CCCn1cnc2cc(NCc3cccc(OC)c3O)ccc21	-2%	18µM*	?	-3%	4%
O=C1NCCCC2c3cc(O)c4ccccc4c3OC12N1CCCCC1 (centres undefined)	-5%	25µM*	?	11%	12%
O=C1C=C(Nc2ccccc2O)c2ccccc2C1=O	?	12µM*	?	9%	-17%
c1ccc(CN2CCC(Nc3nc(-c4cccs4)nc4ccccc34)CC2)cc1	-5%	-8%	?	-5%	10µM*
O=C(CN1C(=O)c2ccccc2S1(=O)=O)c1ccc(O)c(O)c1	0%	14µM*	.	.	-6%
Nc1ccc(S(=O)(=O)NNC(=O)C(=O)NNc2ccccn2)cc1	-5%	3.2µM*	-6%	-4%	-2%
C=C(C)C1CCC(C)C(OC(C)=O)C1 (centres undefined)	2%	.	.	.	-2%
CCN=c1scc(C)n1/N=C/c1ccc(O)c(O)c1O	-16%	16µM*	13%	-9%	-22%
CC[C@H](C)[C@H](NC(=O)[C@H](CCCNC(=N)N)NC(=O)[C@@H](NC(=O)[C@H](CCCNC(=N)N)NC(=O)[C@H](CCCCN)NC(=O)[C@H](CCCNC(=N)N)NC(=O)[C@@H](NC(=O)[C@H](CC(N)=O)NC(=O)[C@@H](N)CS)[C@@H](C)O)[C@@H](C)CC)C(=O)N[C@@H](CCC(N)=O)C(=O)N[C@@H](CCCNC(=N)N)C(=O)NCC(=O)N1CCC[C@H]1C(=O)NCC(=O)N[C@@H](CCCNC(=N)N)C(=O)N[C@@H](C)C(=O)N[C@@H](Cc1ccccc1)C(=O)N[C@H](C(=O)N[C@H](C(=O)N[C@H](C(=O)NCC(=O)N[C@@H](CCCCN)C(=O)O)[C@@H](C)CC)[C@@H](C)O)C(C)C	4%	.	.	.	-4%
SMILES	aGlu spleen mod	GAA glycogen mod	LMNA splice mod	GAA inhib	N370S GC
CCOc1cc(/C=N/Nc2nn3cnnc3c3ccccc23)ccc1O	-1%	?	.	.	-6%
C(=N\Nc1nc2ccccc2[nH]1)/c1cccs1	7%	?	-2%	-3%	-18%
O=C(NNc1nc2cc3c(cc2s1)OCO3)c1ccc(F)cc1	4%	28µM*	2%	6%	-3%
CC1C(=O)NN=C1C(=O)N/N=C\C(Br)=C\c1ccccc1 (centres undefined)	-2%	25µM*	.	6%	-7%
CCc1ccc(NC(=O)c2sc3nc(C)cc(C)c3c2NC(=O)c2ccccc2OC)cc1	.	16%[76.3 µM]	.	.	.
CC(=O)Nc1ccc(S(=O)(=O)Nc2cc([N+](=O)[O-])ccc2C)cc1	-2%	11%	-10%[46 µM]	4%	-1%
CCOc1ccc(NC(=O)CNC(=O)c2cn(-c3ccccc3OC)c(=O)c3ccccc23)cc1	-6%	-4%	-7%	-11%	13µM*
Cc1ccc(CNC(=O)CCN2C(=O)COc3ccc(C)cc32)cc1	.	11%[76.3 µM]	.	.	.
CCOC(=O)c1c(OCC)[nH]c2ccc(O)cc12	-4%	6.3µM*	-15%	-4%	?
COc1cccc(-c2nc(NCc3cccs3)c3ccccc3n2)c1	3%	.	?	.	?
O=c1c2ccccc2n(Cc2ccccc2Cl)c(=O)n1CCc1ccccc1	.	9%[76.3 µM]	.	.	.
Oc1ccc(Nc2nnc(-c3ccc(O)cc3)c3ccccc23)cc1	1%	16µM*	?	1%	?
COc1ccc(OC)c(C2=Nn3c(nnc3-c3ccccc3C)SC2)c1	1%	.	.	.	12%
Nc1nc(N2CCN(c3ccccc3)CC2)n[nH]1	9%	10µM*	.	7%	9%
CCN(CC)CCNC(=O)CCCCn1c(=S)[nH]c2c([nH]c3ccc(OC)cc32)c1=O	6%	25µM*	-2%	-10%	-1%
COc1ccc(NC(=S)N/N=C2\CC(C)(C)Oc3ccc(O)cc32)cc1	-2%	8.9µM*	?	-5%	-3%
Cc1cc(C)c(S(=O)(=O)Nc2ccc(O)cc2)c(C)c1	6%	40µM*	2%	-8%	-13%
CC(=O)c1ccc(C(=O)N(CCCN(C)C)c2nc3c(C)c(C)ccc3s2)cc1	.	6%[76.3 µM]	?	.	.
O=C(c1cccs1)N1CCCC(c2ccccc2)C1 (centres undefined)	1%	1%	-3%	-5%	8%
O=C(Cn1cc(SCc2ccc(F)cc2)c2ccccc21)N1CCCCC1	.	-10%[76.3 µM]	.	.	.
COc1ccc(Nc2nc(-c3ccccc3F)nc3ccccc23)cc1OC	.	-1%	?	.	2.5µM*
Cn1cnc([N+](=O)[O-])c1Nc1ccc(O)cc1	-9%	28µM*	1%	?	18%
O=C1CC(N2CCN(c3ccc(O)cc3)CC2)C(=O)N1c1ccc2c(c1)OCO2 (centres undefined)	3%	16µM*	-1%[46 µM]	12%	-8%
CC1=NNC(=O)C1C(c1ccccc1)C1C(=O)NN=C1C (centres undefined)	1%	13µM*	.	?	4%
COCCNc1ncnc2ccc(-c3ccccc3C)cc12	3%	.	9%	.	8%
SMILES	aGlu spleen mod	GAA glycogen mod	LMNA splice mod	GAA inhib	N370S GC
O=C(CSc1ncc(C(F)(F)F)cc1Cl)N1CCN(S(=O)(=O)c2ccc(Cl)cc2)CC1	-10%	-6%	-13%	?	6%
Cc1ccccc1Nc1c(N)c(=O)oc2ccccc12	-4%	18µM*	11%	3%	-3%
O=C(OCCNc1nc(-c2ccccc2)nc2ccccc12)c1cccnc1	-6%	-10%	.	?	7.1µM*
Cc1ccc(-c2nnc(Nc3ccc(O)cc3)c3ccccc23)cc1S(=O)(=O)NC(C)(C)CO	.	8.9µM*	.	.	.
Cc1ccc(Nc2c(-c3c[nH]c4ccccc34)nc3ccccn23)cc1	.	4.5µM*	.	.	.
Cc1c(N=Cc2cccs2)c(=O)n(-c2ccccc2)n1C	8%	25µM*	3%	-3%	-3%
COc1cccc(-c2nc(NCc3ccc(OC)cc3OC)c3ccccc3n2)c1	11%	.	?	.	?
COc1ccc(Nc2nc3c([nH]2)c(=O)[nH]c(=O)n3C)cc1	-4%	10µM*	-24%[46 µM]	-2%	2%
